Assay results from article PMC4336329 (PLoS ONE, 2015).
Hit rate of the full screen: of about 310,000 compounds, about 2,200 (0.71%) showed an effect of 50% or more. The effect is printed as a negative number. Many of the other results were omitted from the sample, so strong results are more common in it than they were.

biological target: human ether-à-go-go-related gene (hERG) potassium channel (human, UniProt Q12809); test: primary screen, population patch clamp on CHO cells stably expressing hERG; higher = less effect of the substance
Sequence (Q12809 whole entry, looked up): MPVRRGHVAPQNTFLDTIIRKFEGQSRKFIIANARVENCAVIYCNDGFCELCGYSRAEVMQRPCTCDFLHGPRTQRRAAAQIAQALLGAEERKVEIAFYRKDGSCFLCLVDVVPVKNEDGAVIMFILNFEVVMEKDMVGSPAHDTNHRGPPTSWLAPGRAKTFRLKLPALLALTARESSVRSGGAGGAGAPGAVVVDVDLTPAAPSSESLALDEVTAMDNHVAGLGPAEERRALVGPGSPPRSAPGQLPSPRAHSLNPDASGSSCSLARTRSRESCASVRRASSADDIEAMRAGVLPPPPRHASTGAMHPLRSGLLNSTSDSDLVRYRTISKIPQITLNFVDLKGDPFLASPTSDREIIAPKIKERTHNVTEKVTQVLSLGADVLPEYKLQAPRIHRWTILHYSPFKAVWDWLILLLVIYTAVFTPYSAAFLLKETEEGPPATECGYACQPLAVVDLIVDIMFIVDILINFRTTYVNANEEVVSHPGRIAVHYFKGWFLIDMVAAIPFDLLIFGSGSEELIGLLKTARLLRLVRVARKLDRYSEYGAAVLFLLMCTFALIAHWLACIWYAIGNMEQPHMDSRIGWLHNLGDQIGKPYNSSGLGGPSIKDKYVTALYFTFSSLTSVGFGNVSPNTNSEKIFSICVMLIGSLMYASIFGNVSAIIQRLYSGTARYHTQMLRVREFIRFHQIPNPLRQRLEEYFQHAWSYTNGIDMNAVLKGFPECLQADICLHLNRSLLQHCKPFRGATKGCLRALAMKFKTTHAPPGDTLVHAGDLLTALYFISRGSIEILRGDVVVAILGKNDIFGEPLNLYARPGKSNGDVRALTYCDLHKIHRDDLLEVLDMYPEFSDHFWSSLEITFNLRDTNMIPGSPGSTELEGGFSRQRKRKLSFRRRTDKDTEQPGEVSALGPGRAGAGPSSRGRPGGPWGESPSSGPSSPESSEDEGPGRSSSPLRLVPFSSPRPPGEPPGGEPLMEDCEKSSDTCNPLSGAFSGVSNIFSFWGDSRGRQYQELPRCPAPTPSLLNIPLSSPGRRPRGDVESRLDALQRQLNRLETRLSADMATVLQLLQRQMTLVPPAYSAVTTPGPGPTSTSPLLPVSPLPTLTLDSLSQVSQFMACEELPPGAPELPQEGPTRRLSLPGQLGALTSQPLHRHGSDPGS

Row | SMILES | hERG current change (%, negative = inhibition) at 1uM [%]
1 | O=C(Nc1cccc(F)c1)N1CCN(C/C=C/c2ccccc2)CC1 | -19.1
2 | CCn1c2ccccc2c2cc(NC(=O)COC(=O)c3ccccc3O)ccc21 | 15
3 | CN(CCNC(=O)C1CCC(=O)N(Cc2ccc(Cl)cc2)C1)CCc1ccccc1 (centres unmarked) | -50.5
4 | O=C(NCCc1cccc(Cl)c1)c1cc2ccccc2oc1=O | 12.5
5 | O=C(CNC(=O)c1nc[nH]c1C(=O)NCC(=O)OCc1ccccc1)OCc1ccccc1 | 10.3
6 | O=[N+]([O-])c1nn(-c2ccccc2)n(O)c1=NC1CCN(Cc2ccccc2)CC1 | -16
7 | Cc1cc(CN(C)C(=O)c2ccc(OC3CCN(Cc4ccccn4)CC3)cc2)on1 | -2.96
8 | CC(C)NC(=O)C1CCN(C2CCN(C(=O)Cc3ccc4c(c3)OCO4)CC2)CC1 | 4.98
9 | CC(=O)N1CCN(C(=S)NC(=O)c2ccc(S(=O)(=O)N3CCOCC3)cc2)CC1 | 13.2
10 | COc1ccc(Nc2nc(N)nc(CN3CCC(C)CC3)n2)cc1 | -50.7
11 | Cc1ccc(N2C(=O)C(CN3CCCCC3)C2c2ccccc2)cc1 (centres unmarked) | -4.6
12 | COc1ccc(CN2CCC(C(=O)c3ccc(F)cc3)CC2)cc1 | -81
13 | CCOC(=O)c1c(NC(=O)c2cc(CC(C)C)on2)sc(C(C)=O)c1C | 12.5
14 | CCC(C)Sc1nc2c(c(=O)[nH]c(=O)n2C)n1Cc1ccc(Cl)cc1 (centres unmarked) | 2.15
15 | COc1ccc2c(c1)c(=O)c(C(=O)c1ccccc1)cn2Cc1ccccc1 | -21.1
16 | O=C1CC2(CCN(C(=O)c3c(F)cccc3F)CC2)Oc2ccccc21 | -3.63
17 | O=C(CCCCCn1c(SCc2ccncc2)nc2ccccc2c1=O)NCc1ccco1 | -88.4
18 | Cc1cccn2c(=O)c3cc(S(=O)(=O)c4ccc(Br)cc4)c(=N)n(C4CCCCC4)c3nc12 | 26
19 | COC(=O)C1CCN(C(=O)Cc2ccc(C)cc2)CC1 | 10.2
20 | CN(C/C=C/c1ccccc1[N+](=O)[O-])Cc1ccccc1 | -8.37
21 | CCOC(=O)C1=C(COC(=O)/C=C/c2cccc(Br)c2)NC(=O)NC1C (centres unmarked) | -7.77
22 | Cc1cc(C)c2c(CN3CCN(Cc4ccc5c(c4)OCO5)CC3)cc(=O)oc2c1C | 2.67
23 | COc1ccc(CC(=O)Nc2c(C(=O)N3CCN(c4ncccn4)CC3)oc3ccccc23)cc1 | -21.4

Row | SMILES | hERG current change (%, negative = inhibition) at 1uM [%]
24 | Cc1ccc(CCC(=O)Nc2ccccc2F)s1 | 4.84
25 | COc1ccccc1C(=O)Nc1ccnn1C1CCN(C)CC1 | 4.47
26 | CCOc1ccc(-n2c(-c3ccc(OC)cc3)c[n+]3c2CCCCC3)cc1.[Br-] | -39.1
27 | CCCCCCCCCCOC(=O)Cn1c(COc2cccc(OC)c2)[n+](C)c2ccccc21.[Cl-] | -37.3
28 | COc1cc(OC)cc(-c2nnc(Nc3nc4c(F)cccc4s3)o2)c1 | 6.96
29 | Cl.OC(COc1ccccc1)CN1C2=NCCCN2c2ccccc21 (centres unmarked) | -54.6
30 | CC1CN(C(=O)Nc2ccc(F)cc2F)CC(C)O1 (centres unmarked) | -1.61
31 | C=CCNC(=S)/C(=C(\[O-])c1ccc(Cl)cc1)[n+]1ccccc1 | 11.2
32 | CCOC(=O)c1cnc(-n2nc(C)cc2C)nc1Nc1ccc(O)cc1 | 14.2
33 | CC(C)Oc1ccc(CN2CCC(n3nccc3NC(=O)c3cccnc3)CC2)cc1 | -52.6
34 | Cc1ccc(C(=O)N/C(=C/c2ccco2)C(=O)NCCCn2ccnc2)cc1 | -62.5
35 | CN(C)CCN(C(=O)C1=COCCO1)c1nc2ccc(F)cc2s1.Cl | -57.7
36 | O=c1cccccc1NN=C1CCCCCC1 | 14.1
37 | c1nc(NCC2(N3CCOCC3)CCCCC2)c2ccsc2n1 | -54.5
38 | Cc1nn(-c2ccccc2)c(Cl)c1/C=C(\CC(=O)O)c1nc2ccccc2s1 | 2.95
39 | CC(=O)c1ccc(N2CCN(CC(O)COCc3ccco3)CC2)cc1 (centres unmarked) | -29.3
40 | O=Cc1ccc(-n2nncc2-c2ccc([N+](=O)[O-])cc2)cc1 | -12.4
41 | O=C(COc1ccccc1)Nc1c(C(=O)N2CCC(N3CCCCC3)CC2)oc2ccccc12 | -9.1
42 | CCN(CC)S(=O)(=O)c1ccc(NCCCn2ccnc2)c([N+](=O)[O-])c1 | -7.58
43 | Cc1ccc(N2C(=O)N(CC(=O)Nc3ccc(C)cc3C)C(=O)C2C)cc1 (centres unmarked) | 7.69
44 | C(=C\c1ccccc1)/CSc1nnc(-c2cccnc2)n1Cc1ccco1 | -51.9
45 | C=CCNC(=O)/C(=C\c1ccc(OC)cc1)NC(=O)c1ccc([N+](=O)[O-])cc1 | -64.7
46 | CSCC(C)N1CCC(CO)(CCCc2ccccc2)CC1 (centres unmarked) | -11.2

Row | SMILES | hERG current change (%, negative = inhibition) at 1uM [%]
47 | Cc1ccc(/C=C2\SC(=S)N(CCCC(=O)Nc3ccccn3)C2=O)cc1 | 3.9
48 | CCOc1ccc(NS(=O)(=O)c2ccc(SC)cc2)cc1 | 0.548
49 | OCCC1CN(Cc2cccc3nonc23)CCN1Cc1ccsc1 (centres unmarked) | -15.7
50 | CCc1ccc(CN(C)C(=O)C2CCC(=O)N(CC3CCCCC3)C2)cc1 (centres unmarked) | -12.3
51 | Cc1ccc(S(=O)(=O)N2CCN(C(=O)CSc3ncc(C(F)(F)F)cc3Cl)CC2)cc1 | 11.1
52 | COc1ccc(CNC(=O)C2CCN(C(=O)c3cccc(Cl)c3)CC2)cc1 | -3.93
53 | Cc1cc(NC(=O)CCC(=O)NNC(=O)c2ccc(C(C)(C)C)cc2)no1 | 6.49
54 | CS(=O)(=O)c1ccc(S(=O)(=O)N2CCC(CO)(CCCc3ccccc3)CC2)cc1 | 4.47
55 | CN(CC(=O)Nc1cccc(F)c1)C(=O)c1ccccc1Sc1ccccc1C#N | -8.06
56 | O=S(=O)(c1ccc(Br)s1)N1CCN(c2ccnc3cc(Cl)ccc23)CC1 | 6.07
57 | O=C(Nc1cccc(-c2cccc(F)c2)c1)C1CCN(C2CCC2)CC1 | -26.1
58 | COc1ccc(S(=O)(=O)n2nc(OC(=O)C3CCCCC3)cc2N)cc1 | 9.89
59 | O=C(OCC(=O)N(C1CCCCC1)C1CCCCC1)c1ccco1 | 9.71
60 | CCc1nnc(N2C(=N)SCC2=O)s1 | 4.71
61 | Cc1ccc2cc(C#N)c(N3CCN(C(=O)c4cccs4)CC3)nc2c1 | -1
62 | CCCCN(C)C(=O)C1CCN(Cc2ccc(OCc3ccccc3)cc2)CC1.O=C(O)C(=O)O | -55.7
63 | CCOC(=O)C1(CCCc2ccccc2)CCN(C(=O)C2CCCO2)CC1 (centres unmarked) | 5.58
64 | Cc1ccccc1SC1CCN(Cc2nc(C3CC3)no2)CC1 | -1.23
65 | COc1ccc(NC(=O)/C=C/c2ccc(C)o2)cc1S(=O)(=O)N1CCOCC1 | 3.88
66 | Cc1ccc(NC(=O)/C(=C\c2cccc([N+](=O)[O-])c2)NC(=O)c2cccs2)cc1 | 4.59
67 | Cc1ccc(SCc2nc3ccccc3n2CC(=O)Nc2c(C)cccc2C)cc1 | 6.88
68 | O=C(c1ccc2c(c1)OCO2)C1CCCN(Cc2ccc(OC(F)F)cc2)C1 (centres unmarked) | -53
69 | COc1ccc2nc(C)cc(N3CCN(S(=O)(=O)c4ccccc4F)CC3)c2c1 | -62.2

Row | SMILES | hERG current change (%, negative = inhibition) at 1uM [%]
70 | CC1CCCN(CC(O)COc2ccc(-c3ccccc3)cc2)C1 (centres unmarked) | -57.8
71 | C=CCc1ccccc1OCC(O)CN1CCN(c2ccccc2OC)CC1.Cl (centres unmarked) | -52.3
72 | O=C(NCc1ccccc1)C(=O)NCC1OCCN1C(=O)c1cccs1 (centres unmarked) | -54.6
73 | O=C(CCN1C(=O)/C(=C/C=C/c2ccccc2)SC1=S)Nc1nccs1 | -3
74 | O=C(Nc1ccnn1C1CCN(Cc2ccc(CO)o2)CC1)c1ccccc1 | -0.976
75 | Cc1ccc(CNC(=O)c2cc3c(=O)n4ccccc4nc3n(Cc3ccco3)c2=N)cc1 | -38.1
76 | CC(=O)c1cc(F)c(N2CCN(C(=O)COc3ccc(F)cc3)CC2)cc1C | -38.2
77 | Cc1ccc(Cn2nnc3c(=O)[nH]c(C4CCCN(C(=O)Nc5ccc(F)cc5F)C4)nc32)cc1 (centres unmarked) | 13.8
78 | Cc1cc(N2C(=O)C(O)=C(C(=O)c3cccs3)C2c2ccc(F)cc2)no1 (centres unmarked) | 14.8
79 | CCc1ccccc1OCCCN1CCCC1.O=C(O)C(=O)O | 3.26
80 | Cc1ccc2nc3nc(NCC4CCCO4)c(C(=O)NC4CCCCC4)cc3c(=O)n2c1 (centres unmarked) | -76.8
81 | COc1ccccc1C(=O)Nc1ccnn1C1CCN(Cc2cnc(N(C)C)s2)CC1 | -24.7
82 | CCOCCCn1c(SCC(=O)NCc2ccco2)nc2c(sc3ccccc32)c1=O | 3.64
83 | CCC(CC)C(=O)c1c[nH]c(C(=O)NCc2ccccn2)c1 | 8.96
84 | COc1cc(CN2CCN(Cc3ccc4cc(F)ccc4n3)CC2CCO)cc(OC)c1 (centres unmarked) | -21.6
85 | COc1ccc(/C=C(/NC(=O)c2ccccc2)C(=O)NCc2ccncc2)cc1 | -12.6
86 | Cn1cc(-c2nnnn2-c2ccccc2)c(=O)c2ccccc21 | 1.73
87 | Cc1cccc([C@@H]2[C@@H]3C(=O)N(Cc4ccccc4)C(=O)[C@@H]3[C@]3(Cc4ccccc4)C(=O)N(c4cccc(F)c4)C(=O)N23)c1 | 9.13
88 | CN(C)CCN(C(=O)c1ccc2c(c1)OCCO2)c1nc2ccc(Cl)cc2s1.Cl | 10.8
89 | C=CCOc1ccccc1CN1CCC(Oc2ccc(C(=O)N3CCCC3)cc2)CC1 | -19.5
90 | CSCCC(NC(=O)COc1ccccc1)C(=O)NCCOc1ccc(C)cc1 (centres unmarked) | 3.41
91 | O=C(COC(=O)c1ccc[nH]c1=O)Nc1ccc2c(c1)OC(F)(F)O2 | 9.4
92 | COc1cnn(Cc2ccccc2)c(=O)c1SCc1ccccc1 | -2
